Holding throughout (assay type): functional
Experiment [1] addresses Solute carrier family 2, facilitated glucose transporter member 1 (Homo sapiens) (UniProt P11166). Put plainly: ST_JUDE_LEISH: Cytotoxicity at 2uM final concentration against transgenic Leishmania Mexicana promastigotes LmGLUT1 that are glucose transport deficient and complemented with the human glucose transporter GLUT1. Activity is measured by DNA content using SYBR green in vitro.

Experiment [2] has as its target Hexose transporter 1 (Plasmodium falciparum) (UniProt O97467). Nature of the experiment: ST_JUDE_LEISH: Cytotoxicity at 2uM final concentration against transgenic Leishmania Mexicana promastigotes LmPfHT that are glucose transport deficient and complemented with the Plasmodium falciparum hexose transporter. Activity is measured by DNA content using SYBR green in vitro.

For experiment [3], the target named is Glucose transporter (Leishmania mexicana) (UniProt O61059). Nature of the experiment: ST_JUDE_LEISH: Cytotoxicity at 2uM final concentration against transgenic Leishmania Mexicana promastigotes LmGT2 that are glucose transport deficient and complemented with the L. Mexicana glucose transporter 2. Activity is measured by DNA content using SYBR green in vitro.

Solute carrier family 2, facilitated glucose transporter member 1 (Homo sapiens), sequence (P11166 whole entry): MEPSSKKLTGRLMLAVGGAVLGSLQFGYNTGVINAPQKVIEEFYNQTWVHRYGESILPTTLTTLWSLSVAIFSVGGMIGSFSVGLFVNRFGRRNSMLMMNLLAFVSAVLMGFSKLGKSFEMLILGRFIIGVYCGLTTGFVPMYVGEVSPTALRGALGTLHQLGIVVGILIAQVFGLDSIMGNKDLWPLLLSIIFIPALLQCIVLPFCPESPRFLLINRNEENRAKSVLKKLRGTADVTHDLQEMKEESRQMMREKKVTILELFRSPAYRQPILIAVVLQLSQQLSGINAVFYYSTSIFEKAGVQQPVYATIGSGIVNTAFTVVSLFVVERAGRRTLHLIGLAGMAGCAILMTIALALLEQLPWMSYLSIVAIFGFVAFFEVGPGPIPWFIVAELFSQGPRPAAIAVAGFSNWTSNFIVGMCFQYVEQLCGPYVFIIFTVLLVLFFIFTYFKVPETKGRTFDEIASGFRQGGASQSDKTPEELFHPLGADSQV

With `CSc1nc2nc(C)c(Cc3cccc(F)c3)c(C)n2n1`, the inhibition in experiment [1] was -1.07%; in experiment [2], -0.45%; in experiment [3], 0.34%.

For the compound `Cc1sc(NC(=O)Cc2cccc(C(F)(F)F)c2)nc1-c1cccc(Cl)c1`, the inhibition was 9.6% in experiment [1], 8.91% in experiment [2] and 8.34% in experiment [3].

For `CCn1c2c(c(=N)c3ccccc31)CCC2`, the inhibition in experiment [1] is -0.78%; in experiment [2], -2.72%; in experiment [3], -1.61%.

Regarding `O=C(/C=C/c1ccc(Cl)c(Cl)c1)NCCCCCN1CCC(NC(=O)Nc2ccc(C(F)(F)F)cc2)CC1`, the inhibition was 8.19% in experiment [1], 8.67% in experiment [2] and 8.81% in experiment [3].

Consider `CCCC(C)NC(=O)c1cnn(-c2ccc(C(C)(C)C)cc2)c1OCc1ccc(Br)cc1` (stereo not drawn), for which the inhibition was 4.76% in experiment [1], 6.02% in experiment [2] and 5.11% in experiment [3].

With `COc1ccc(F)cc1-c1cccc(CNC2CCN(CC3Cn4c(=O)ccc5ccc(F)c3c54)CC2)c1` (stereo not drawn), the inhibition stood at 10.1% in experiment [1], 14.3% in experiment [2] and 18.8% in experiment [3].

Turning to `CC1CCCN1Cc1cccc(-c2ccc(C(=O)NCCOc3ccccc3)s2)c1` (stereo not drawn), the inhibition in experiment [1] stood at 72%; in experiment [2] it was 38.9%; in experiment [3], 25.7%.

As to `CN1CCN(CCCCCCNc2c3ccccc3nc3ccccc23)CC1`, the inhibition is 27.1% in experiment [1], 19.4% in experiment [2] and 10.9% in experiment [3].

`COc1ccc2nccc([C@@H](O)CN3CCC(NCc4ccc5scnc5c4)CC3)c2c1`: the inhibition stood at 3.81% in experiment [1], 2.6% in experiment [2] and 3.04% in experiment [3].

Take `C=CCc1cc(Cc2cnc(N)nc2N)c2ccc(C)nc2c1OC`: the inhibition in experiment [1] was 8.65%; in experiment [2] it was 6.7%; in experiment [3], 5.13%.

For the compound `O=C(Nc1ccc(Cl)cc1)Nc1cccc(-c2ccc(-c3nc4cc(F)ccc4[nH]3)cc2)c1`, the figures for the inhibition in experiment [1], in experiment [2] and in experiment [3] were 6.12%, 1.78% and 4.76%, respectively.

With `Oc1cc(Nc2ccnc3cc(I)ccc23)c(F)cc1Cl`, the inhibition worked out at 6.52% in experiment [1], 2.02% in experiment [2] and 3.58% in experiment [3].

Consider `COc1ccc(-c2cccc(NC(=O)c3cccc(C#N)c3)c2)cc1CN(C)CCO`, for which the inhibition came out at 3.7% in experiment [1], 5.06% in experiment [2] and 5.5% in experiment [3].

On to `S=C(NCCCCCN1CCC(c2c[nH]c3ccccc23)CC1)Nc1cc(Cl)cc(Cl)c1`, for which the figures for the inhibition in experiment [1], in experiment [2] and in experiment [3] were 0.38%, -0.55% and 0.49%, respectively.

As to `CCCCCCCC/C=C\CCCCCCCC(=O)NCc1ccc(O)c(OC)c1`, the inhibition in experiment [1] was determined as 8.15%; in experiment [2], 7.4%; in experiment [3] it was 5.67%.

As to `CCN(CC)CCN(Cc1ccc(-c2ccc(C(F)(F)F)cc2)cc1)C(=O)Cn1cc(CCCc2cccc(F)c2F)c(=O)c2ccccc21`, the figures for the inhibition in experiment [1], in experiment [2] and in experiment [3] were 4.03%, 3.93% and 4.35%, respectively.

With `CCCCCCCn1c2c(c(=N)c3c1CCC3)CCCC2`, the inhibition in experiment [1] was found to be 92%; in experiment [2] it was 90.8%; in experiment [3] it was 80.1%.

Regarding `COc1ccc2nccc([C@@H](O)CN3CCC(NC(=O)/C=C/c4cccc(C)c4)CC3)c2c1`, the inhibition stood at 11% in experiment [1], 9.47% in experiment [2] and 3.43% in experiment [3].

Regarding `O=C(Nc1ccc(Oc2ccc(OC(F)(F)F)cc2)cc1)c1ccco1`, the inhibition in experiment [1] was 2.92%; in experiment [2], 1.49%; in experiment [3], -0.53%.

For the compound `CCCc1ccc(NC(=O)c2ccc(CN3CCCN(CC4CCCCC4)CC3)cc2)cc1`, the inhibition in experiment [1] is 2.9%; in experiment [2] it was 7.86%; in experiment [3] it was 5.46%.

As for `COCCNCc1ncsc1-c1ccc2c(Nc3cc(O)ccc3C)ccnc2c1`, the values for the inhibition in experiment [1], in experiment [2] and in experiment [3] were 1.05%, 0.61% and 1%, respectively.

With `O=C(Nc1cccc(CN2CCCN(Cc3ccccc3)CC2)c1)c1ccc(Cl)c(Cl)c1`, the inhibition in experiment [1] was 4.45%; in experiment [2], 3.88%; in experiment [3], -5.96%.

In the case of `Fc1ccc2[nH]ccc(=NN=CC=Cc3ccccc3)c2c1`, the inhibition in experiment [1] is 1.52%; in experiment [2], 3%; in experiment [3], -2.56%.

Consider `Cc1cccc2nc(-c3ccc(-c4cccc(CNCc5cccc(N)c5)c4)cc3)[nH]c12`, for which the values for the inhibition in experiment [1], in experiment [2] and in experiment [3] were 2.44%, 2.16% and -1.02%, respectively.

`COc1c(Br)cc(Br)cc1C(C)=O`: the inhibition in experiment [1] is 3.62%; in experiment [2], 3.58%; in experiment [3] it was -0.79%.

`Cc1nc(C)c(-c2ccc(Oc3ccc(Cl)c(Cl)c3)cc2)c(O)c1Cl`: the inhibition in experiment [1] was found to be 1.91%; in experiment [2], 1.63%; in experiment [3], 2.1%.

As for `Cc1cc(OCCCN2CCC(NS(=O)(=O)c3ccc(Cl)c(Cl)c3)C2)c2ccccc2n1` (stereo not drawn), the values for the inhibition in experiment [1], in experiment [2] and in experiment [3] were 3.81%, 4.67% and 3.91%, respectively.

For `Oc1ccc(CCNc2nc(NCc3cccc(OCc4cccc(F)c4)c3)nc(N3CCNCC3)n2)cc1`, the inhibition was -1.28% in experiment [1], 0.71% in experiment [2] and 1.08% in experiment [3].

On to `O=C(C1CC1c1ccccc1)N(Cc1ccc(-c2ccc(CNCCc3ccccc3)cc2)cc1)C1CCNCC1` (stereo not drawn), for which the inhibition was 10.3% in experiment [1], 8.35% in experiment [2] and 9.97% in experiment [3].

`O=C(Nc1ccc(OC2CCN(Cc3ccsc3)CC2)c(Cl)c1)c1ccco1`: the inhibition in experiment [1] is 2.93%; in experiment [2], 5.95%; in experiment [3], 4.7%.

As to `N#Cc1ccc(N2CCN(Cc3ccc(-c4ccc(-c5nc6cc(C(F)(F)F)ccc6[nH]5)s4)cc3)CC2)nc1`, the figures for the inhibition in experiment [1], in experiment [2] and in experiment [3] were 2.33%, 1.76% and 0.96%, respectively.

Regarding `Cc1cccc2nc(-c3ccc(-c4ccc(NC(=O)Nc5ccc(Cl)c(Cl)c5)cc4)cc3)[nH]c12`, the inhibition in experiment [1] is 2.18%; in experiment [2], 1.99%; in experiment [3] it was 1.71%.

Turning to `O=C(N[C@@H](Cc1ccccc1)C(=O)NCCN1CCCCC1)c1ccc(O)c(-c2ccc(Cl)c(Cl)c2)c1`, the inhibition in experiment [1] was 1.95%; in experiment [2] it was 3.59%; in experiment [3], 0.78%.

`CCN(CC)CCN(Cc1ccc(-c2ccc(C(F)(F)F)cc2)cc1)C(=O)Cn1c(CCc2cc(F)ccc2F)nc(=O)c2ccccc21`: the inhibition is 1.25% in experiment [1], -1.65% in experiment [2] and 1.58% in experiment [3].

On to `COc1cccc(C(=O)NC(c2ccc(Cl)cc2Cl)c2cc(Cl)c3cccnc3c2O)c1` (stereo not drawn), for which the inhibition in experiment [1] was 0.8%; in experiment [2], -0.13%; in experiment [3] it was 1.53%.

Regarding `CO/C(=C\C=C\c1cc2cc(Cl)c(Cl)cc2[nH]1)C(=O)NCCCN1CCCC[C@H]1C`, the inhibition amounted to 3.27% in experiment [1], 2.98% in experiment [2] and 1.43% in experiment [3].

As a reminder, the inhibition is the change of the read-out against control, counted positive when it falls.

The values above are taken from ChEMBL document CHEMBL3433997, “St. Jude Leishmania screening dataset” (2016).
